{"source": "PubChem BioAssay (Tox21)", "note": "Several values for one entry are separate records, joined by “and”; a condition that tells them apart may be missing. Identical values can stand only once. Inconclusive results are not listed. Entries that show only a call come without a potency. Values without a mark were called inactive. Activity calls are given as the source filed them. Calls follow the shape of the dose curve; as a rule, active = well fitted curve in the direction sought with a large enough effect in the repeat runs; inconclusive = weak or mixed curves; inactive = no such curve, though single readings can be large; an effect the other way counts as inactive or inconclusive. Potency is read from the fitted curve at half-maximal effect.", "data": [{"system": "not listed separately", "assay": "qHTS assay to identify small molecule antagonists of the constitutive androstane receptor (CAR) signaling pathway - cell viability counter screen (AID 1224837); also: nearly all actives have a fitted effect of over 45% in size", "conditions": "HepG2-CYP2B6-hCAR viability, CellTiter-Fluor, 23 h, co-treated with 50 nM CITCO; series mostly up to 92.4 µM; activity change, negative = cytotoxicity: at the top concentration", "method_in_brief": "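In quantitative HTS format, compounds at 15 concentrations were applied to HepG2 cells double-transfected with hCAR and CYP2B6-2.2kb under 50 nM CITCO stimulation; live-cell protease activity was read after 23 hr via CellTiter-Fluor.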", "values": [{"smiles": "CC(C)Oc1ccc2c(=O)c(-c3ccccc3)coc2c1", "Potency": "inactive"}, {"smiles": "Cc1ccc(C)c(O)c1C", "Potency": "inactive"}, {"smiles": "Cc1[nH]c(=O)c(C#N)cc1-c1ccncc1", "Potency": "inactive"}, {"smiles": "CCCCC/C=C/C=C/C=O", "Potency": "inactive"}, {"smiles": "c1ccncc1", "Potency": "inactive"}, {"smiles": "Cc1cccc(C(=O)O)c1", "Potency": "inactive"}, {"smiles": "CCCCC(CC)COCC1CO1", "note": "(stereo unspecified)", "Potency": "inactive"}, {"smiles": "O=C(COc1ccc(Cl)cc1)N1CCN(Cc2ccc3c(c2)OCO3)CC1", "Potency": "inactive"}, {"smiles": "O=[N+]([O-])c1ccc2c(c1)Cc1ccccc1-2", "Potency": "inactive"}, {"smiles": "CC(C)OB(OC(C)C)OC(C)C", "Potency": "inactive"}, {"smiles": "CC(CCC(=O)O)(c1ccc(O)cc1)c1ccc(O)cc1", "Potency": "inactive"}, {"smiles": "CCCCc1oc2ccccc2c1C(=O)c1cc(I)c(OCCN(CC)CC)c(I)c1", "Potency": "43.6 µM (active)"}, {"smiles": "CC(=O)C1(C)CC2=C(CCCC2(C)C)CC1C", "note": "(stereo unspecified)", "Potency": "inactive"}, {"smiles": "CCOC(=O)C(C#N)=C(c1ccccc1)c1ccccc1", "Potency": "inactive"}, {"smiles": "CC(C)(C)NC(=O)[C@H]1CC[C@H]2[C@@H]3CC[C@H]4NC(=O)C=C[C@]4(C)[C@H]3CC[C@]12C", "Potency": "inactive"}, {"smiles": "C[C@]12CC[C@H]3[C@@H](CCC4=CC(=O)CC[C@@]43C)[C@@H]1CC[C@@H]2C(=O)CO", "Potency": "inactive"}, {"smiles": "C=C(C)C(=O)OCCOC(=O)C(=C)C", "Potency": "inactive"}]}, {"target": "Nuclear receptor subfamily 1 group I member 3 (Homo sapiens) (UniProt Q14994)", "sequence (Q14994 whole entry, looked up)": "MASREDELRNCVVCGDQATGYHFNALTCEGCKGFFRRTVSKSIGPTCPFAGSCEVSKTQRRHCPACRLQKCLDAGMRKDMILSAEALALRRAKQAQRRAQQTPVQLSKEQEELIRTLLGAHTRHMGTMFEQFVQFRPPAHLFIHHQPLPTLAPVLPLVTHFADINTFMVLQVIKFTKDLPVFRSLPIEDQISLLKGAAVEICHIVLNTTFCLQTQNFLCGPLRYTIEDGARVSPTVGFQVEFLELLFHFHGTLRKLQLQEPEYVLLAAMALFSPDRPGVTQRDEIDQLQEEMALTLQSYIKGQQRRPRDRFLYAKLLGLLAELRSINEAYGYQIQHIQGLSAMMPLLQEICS", "assay": "qHTS assay to identify small molecule antagonists of the constitutive androstane receptor (CAR) signaling pathway (AID 1224838); also: nearly all actives have a fitted effect of over 40% in size", "conditions": "HepG2-CYP2B6-hCAR luciferase, CITCO-stimulated, 24 h; series mostly up to 92.4 µM; activity, negative = inhibition: at the top concentration", "method_in_brief": "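CITCO-stimulated (50 nM final) HepG2 cells stably transfected with hCAR and CYP2B6-2.2kb luciferase were exposed to compounds at 15 concentrations for 24 h at 37 C/5% CO2. A luciferase reagent was added and luminescence recorded after 30 min.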", "values": [{"smiles": "COC(C)COC(C)COC(C)CO", "note": "(stereo unspecified)", "Potency": "inactive"}, {"smiles": "C[C@]12CCC(=O)C=C1CC[C@@H]1[C@@H]2C(=O)C[C@@]2(C)[C@H]1CC[C@]2(O)C(=O)CO", "Potency": "inactive"}, {"smiles": "Cc1cccc([N+](=O)[O-])c1C", "Potency": "inactive"}, {"smiles": "CCC(C)c1ccccc1O", "note": "(stereo unspecified)", "Potency": "inactive"}, {"smiles": "O=C(c1ccccc1)c1ccccc1O", "Potency": "inactive"}, {"smiles": "Brc1cc(Oc2cc(Br)c(Br)c(Br)c2Br)c(Br)c(Br)c1Br", "Potency": "inactive"}, {"smiles": "CC1=CC2C3CC(C=C3C)C2C1", "note": "(stereo unspecified)", "Potency": "inactive"}, {"smiles": "Nc1ncn([C@@H]2O[C@H](CO)[C@@H](O)[C@H]2O)c(=O)n1", "activity, negative = inhibition": "1.85% [at 42.5 µM]"}, {"smiles": "OC(CCl)CCl", "Potency": "inactive"}, {"smiles": "CCC(C)CO", "note": "(stereo unspecified)", "Potency": "inactive"}, {"smiles": "Cc1ccc2c(n1)Oc1ccc(C(C)C(=O)OCC(=O)N(C)C)cc1C2", "note": "(stereo unspecified)", "Potency": "inactive"}, {"smiles": "O=C(/C=C/c1ccccc1)OCc1ccccc1", "Potency": "inactive"}, {"smiles": "C#C[C@]1(O)CC[C@H]2[C@@H]3CCc4cc(OC)ccc4[C@H]3CC[C@@]21C", "Potency": "inactive"}, {"smiles": "Cc1cccc(N(C)C(=S)Oc2ccc3ccccc3c2)c1", "Potency": "inactive"}, {"smiles": "Cc1c(OCC(F)(F)F)ccnc1CS(=O)c1nc2ccccc2[nH]1", "note": "(stereo unspecified)", "Potency": "inactive"}, {"smiles": "Clc1nc(Cl)c(Cl)c(Cl)c1Cl", "Potency": "inactive"}, {"smiles": "Cn1cnc([N+](=O)[O-])c1Sc1ncnc2nc[nH]c12", "Potency": "4.83 µM (active) and 11.9 µM (active)"}, {"smiles": "O=C(Nc1ccc(Cl)cc1)Nc1ccc(Cl)c(Cl)c1", "Potency": "inactive"}, {"smiles": "O=CCc1ccccc1", "Potency": "inactive"}, {"smiles": "OC1CCCCCCCCCCC1", "Potency": "inactive"}, {"smiles": "OC[C@H]1O[C@@H]2O[C@H]3[C@H](O)[C@@H](O)[C@@H](O[C@H]4[C@H](O)[C@@H](O)[C@@H](O[C@H]5[C@H](O)[C@@H](O)[C@@H](O[C@H]6[C@H](O)[C@@H](O)[C@@H](O[C@H]7[C@H](O)[C@@H](O)[C@@H](O[C@H]8[C@H](O)[C@@H](O)[C@@H](O[C@H]1[C@H](O)[C@H]2O)O[C@@H]8CO)O[C@@H]7CO)O[C@@H]6CO)O[C@@H]5CO)O[C@@H]4CO)O[C@@H]3CO", "Potency": "inactive"}, {"smiles": "CC(C)Oc1ccc2c(=O)c(-c3ccccc3)coc2c1", "Potency": "inactive"}, {"smiles": "Cc1ccc(C)c(O)c1C", "Potency": "inactive"}, {"smiles": "Cc1[nH]c(=O)c(C#N)cc1-c1ccncc1", "Potency": "inactive"}, {"smiles": "CCCCC/C=C/C=C/C=O", "Potency": "inactive"}, {"smiles": "c1ccncc1", "Potency": "inactive"}, {"smiles": "Cc1cccc(C(=O)O)c1", "Potency": "inactive"}, {"smiles": "CCCCC(CC)COCC1CO1", "note": "(stereo unspecified)", "Potency": "inactive"}, {"smiles": "O=C(COc1ccc(Cl)cc1)N1CCN(Cc2ccc3c(c2)OCO3)CC1", "Potency": "inactive"}, {"smiles": "O=[N+]([O-])c1ccc2c(c1)Cc1ccccc1-2", "Potency": "inactive"}, {"smiles": "CC(C)OB(OC(C)C)OC(C)C", "Potency": "inactive"}, {"smiles": "CC(CCC(=O)O)(c1ccc(O)cc1)c1ccc(O)cc1", "Potency": "inactive"}, {"smiles": "CC(=O)C1(C)CC2=C(CCCC2(C)C)CC1C", "note": "(stereo unspecified)", "Potency": "inactive"}, {"smiles": "CCOC(=O)C(C#N)=C(c1ccccc1)c1ccccc1", "Potency": "inactive"}, {"smiles": "CC(C)(C)NC(=O)[C@H]1CC[C@H]2[C@@H]3CC[C@H]4NC(=O)C=C[C@]4(C)[C@H]3CC[C@]12C", "Potency": "inactive"}, {"smiles": "C[C@]12CC[C@H]3[C@@H](CCC4=CC(=O)CC[C@@]43C)[C@@H]1CC[C@@H]2C(=O)CO", "activity, negative = inhibition": "-10.1% [at 42.5 µM]"}, {"smiles": "C=C(C)C(=O)OCCOC(=O)C(=C)C", "Potency": "inactive"}]}, {"target": "Nuclear receptor subfamily 1 group I member 3 (Homo sapiens) (UniProt Q14994)", "assay": "qHTS assay to identify small molecule agonists of the constitutive androstane receptor (CAR) signaling pathway (AID 1224839); also: nearly all actives have a fitted effect of over 15% in size;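 as to activation: HepG2 cells stably carrying human CAR and a CYP2B6 luciferase reporter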", "conditions": "HepG2 hCAR CYP2B6-luciferase, agonist mode, 24 h; series mostly up to 92.4 µM; activation: at the top concentration", "method_in_brief": "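Luminescence read-out (ONE-Glo, 30 min, room temperature) from double-stable HepG2-CYP2B6-hCAR cells exposed 24 h to 15-point compound series in presence of 0.75 uM PK11195 final.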", "values": [{"smiles": "COC(C)COC(C)COC(C)CO", "note": "(stereo unspecified)", "Potency": "inactive"}, {"smiles": "C[C@]12CCC(=O)C=C1CC[C@@H]1[C@@H]2C(=O)C[C@@]2(C)[C@H]1CC[C@]2(O)C(=O)CO", "Potency": "inactive"}, {"smiles": "Cc1cccc([N+](=O)[O-])c1C", "Potency": "inactive"}, {"smiles": "CCC(C)c1ccccc1O", "note": "(stereo unspecified)", "Potency": "inactive"}, {"smiles": "O=C(c1ccccc1)c1ccccc1O", "Potency": "inactive"}, {"smiles": "Brc1cc(Oc2cc(Br)c(Br)c(Br)c2Br)c(Br)c(Br)c1Br", "Potency": "inactive"}, {"smiles": "CC1=CC2C3CC(C=C3C)C2C1", "note": "(stereo unspecified)", "Potency": "inactive"}, {"smiles": "Nc1ncn([C@@H]2O[C@H](CO)[C@@H](O)[C@H]2O)c(=O)n1", "Potency": "inactive"}, {"smiles": "OC(CCl)CCl", "Potency": "inactive"}, {"smiles": "CCC(C)CO", "note": "(stereo unspecified)", "Potency": "inactive"}, {"smiles": "Cc1ccc2c(n1)Oc1ccc(C(C)C(=O)OCC(=O)N(C)C)cc1C2", "note": "(stereo unspecified)", "Potency": "11.9 µM (active)"}, {"smiles": "O=C(/C=C/c1ccccc1)OCc1ccccc1", "Potency": "29.8 µM (active)"}, {"smiles": "C#C[C@]1(O)CC[C@H]2[C@@H]3CCc4cc(OC)ccc4[C@H]3CC[C@@]21C", "Potency": "27.3 µM (active) and 23.7 µM (active)"}, {"smiles": "Cc1cccc(N(C)C(=S)Oc2ccc3ccccc3c2)c1", "Potency": "27.3 µM (active) and 26.6 µM (active)"}, {"smiles": "Cc1c(OCC(F)(F)F)ccnc1CS(=O)c1nc2ccccc2[nH]1", "note": "(stereo unspecified)", "Potency": "30.6 µM (active) and 11.9 µM (active)"}, {"smiles": "Clc1nc(Cl)c(Cl)c(Cl)c1Cl", "activation": "8.79%"}, {"smiles": "Cn1cnc([N+](=O)[O-])c1Sc1ncnc2nc[nH]c12", "Potency": "inactive"}, {"smiles": "O=C(Nc1ccc(Cl)cc1)Nc1ccc(Cl)c(Cl)c1", "Potency": "3.44 µM (active) and 4.22 µM (active)"}, {"smiles": "O=CCc1ccccc1", "Potency": "inactive"}, {"smiles": "OC1CCCCCCCCCCC1", "Potency": "inactive"}, {"smiles": "OC[C@H]1O[C@@H]2O[C@H]3[C@H](O)[C@@H](O)[C@@H](O[C@H]4[C@H](O)[C@@H](O)[C@@H](O[C@H]5[C@H](O)[C@@H](O)[C@@H](O[C@H]6[C@H](O)[C@@H](O)[C@@H](O[C@H]7[C@H](O)[C@@H](O)[C@@H](O[C@H]8[C@H](O)[C@@H](O)[C@@H](O[C@H]1[C@H](O)[C@H]2O)O[C@@H]8CO)O[C@@H]7CO)O[C@@H]6CO)O[C@@H]5CO)O[C@@H]4CO)O[C@@H]3CO", "Potency": "inactive"}, {"smiles": "CC(C)Oc1ccc2c(=O)c(-c3ccccc3)coc2c1", "Potency": "1.5 µM (active) and 2.11 µM (active)"}, {"smiles": "Cc1ccc(C)c(O)c1C", "Potency": "inactive"}, {"smiles": "Cc1[nH]c(=O)c(C#N)cc1-c1ccncc1", "Potency": "inactive"}, {"smiles": "CCCCC/C=C/C=C/C=O", "Potency": "inactive"}, {"smiles": "c1ccncc1", "Potency": "inactive"}, {"smiles": "Cc1cccc(C(=O)O)c1", "Potency": "inactive"}, {"smiles": "CCCCC(CC)COCC1CO1", "note": "(stereo unspecified)", "Potency": "inactive"}, {"smiles": "O=C(COc1ccc(Cl)cc1)N1CCN(Cc2ccc3c(c2)OCO3)CC1", "activation": "2.83% [at 42.5 µM]"}, {"smiles": "O=[N+]([O-])c1ccc2c(c1)Cc1ccccc1-2", "Potency": "54.4 µM (active)"}, {"smiles": "CC(C)OB(OC(C)C)OC(C)C", "Potency": "inactive"}, {"smiles": "CC(CCC(=O)O)(c1ccc(O)cc1)c1ccc(O)cc1", "Potency": "inactive"}, {"smiles": "CC(=O)C1(C)CC2=C(CCCC2(C)C)CC1C", "note": "(stereo unspecified)", "Potency": "inactive"}, {"smiles": "CCOC(=O)C(C#N)=C(c1ccccc1)c1ccccc1", "Potency": "3.86 µM (active) and 3.76 µM (active)"}, {"smiles": "CC(C)(C)NC(=O)[C@H]1CC[C@H]2[C@@H]3CC[C@H]4NC(=O)C=C[C@]4(C)[C@H]3CC[C@]12C", "Potency": "inactive"}, {"smiles": "C[C@]12CC[C@H]3[C@@H](CCC4=CC(=O)CC[C@@]43C)[C@@H]1CC[C@@H]2C(=O)CO", "Potency": "inactive"}, {"smiles": "C=C(C)C(=O)OCCOC(=O)C(=C)C", "Potency": "inactive"}]}]}
